aSyn UTR act: Activators working through SNCA 5'UTR binding (MLPCN); alpha-synuclein 5'UTR reporter, activators screen; activity score, % (tested at 7.5 µM), hits read low; actives 7.1% (n = 300,000); AID 1814; in the data active = activity score below about -60%
Large screens that a line does not name were inactive. A selection follows.

O=C(NC1=NCCS1)Nc1ccccc1	aSyn UTR act -121
COc1ccc(Nc2ncnc3c2oc2ccccc23)cc1	aSyn UTR act -160
O=C(COC(=O)CCc1nc2ccccc2s1)Nc1nc(-c2ccccc2)cs1	aSyn UTR act -84.2
O=C(N/N=C/c1cn(-c2cccs2)nc1-c1ccccc1)c1ccc(O)cc1	aSyn UTR act -64.8
CCC1CCCCN1C(=O)CCS(=O)(=O)c1ccccc1 (configuration not stated)	aSyn UTR act -93
c1ccc2cc(-c3csnn3)ccc2c1	aSyn UTR act -74.5
C=CCNc1ncnc2c1cnn2-c1cccc(C)c1	aSyn UTR act -133
N/C(=N\c1nc2ccccc2o1)NC(=O)c1ccccc1	aSyn UTR act -194
C/C(=N/NC(=O)c1ccoc1C)c1cccc(NC(=O)C(F)(F)F)c1	aSyn UTR act -128
O=C(CSc1nc(O)c(Cc2ccccc2)c(=O)[nH]1)c1ccccc1	aSyn UTR act -62.8
COc1ccc(Cc2nc3ccc(C(=O)NCC(C)(C)OC)cc3o2)cc1	aSyn UTR act -116
O=c1cc(Cl)[nH]c(=O)n1CCNc1ncc(C(F)(F)F)cc1Cl	aSyn UTR act -106
COc1ccc2cc(OCC(=O)NNC(=O)Nc3ccc(C(C)=O)cc3)ccc2c1	aSyn UTR act -88.4
O=C(NCc1csc(-c2ccccc2)n1)c1cc(F)cc2c1OCOC2	aSyn UTR act -113.1
CCOc1cnc(-c2ccc(OC)cc2)o1	aSyn UTR act -106.0
Nc1[nH]ncc1N=Nc1ccc(Cl)cc1	aSyn UTR act -88.8
Cc1nnc(NC(=O)c2c(F)c(F)c(F)c(F)c2F)s1	aSyn UTR act -73
O=C(c1ccccc1)c1nc[nH]c1C(=O)Nc1ccccc1	aSyn UTR act -91
c1ccc(-n2nc3c(ccc4cnnc43)[nH]2)cc1	aSyn UTR act -128.7
CCCCOC(=O)CSc1nc2c(cc1C#N)C(=O)CC(C)(C)C2	aSyn UTR act -133
CN(Cc1ccccc1)S(=O)(=O)c1ccc(C(=O)Nc2nnc(C3CC3)o2)cc1	none
O=C(Cc1cccs1)NCc1cccc(Cl)c1	aSyn UTR act -88.5
Cc1ccc(C(=O)Nc2ccc(N3CCN(C)CC3)cc2)c(Cl)c1	aSyn UTR act -162
COC(=O)c1ccc(NC(=S)Nc2ccccc2)cc1	aSyn UTR act -131
Cc1ccc(NC(=O)Nc2ccc(F)cc2)cc1Cl	aSyn UTR act -130
CC(C)(C)c1ccc(Oc2ccc(N)cn2)cc1	none
O=C(Nc1ccc2c(c1)Cc1ccccc1-2)c1ccc(Br)o1	aSyn UTR act -94
CCCCCOc1ccc(CSc2n[nH]c(C)n2)cc1	aSyn UTR act -171
COc1ccc(C(=O)/C=C2/C(=O)Nc3ccccc32)cc1	aSyn UTR act -98.9
Cc1ccc(C(=O)Nc2ccc(N3CCCC3)cc2)cc1	aSyn UTR act -160
Oc1ccccc1C(Nc1nccs1)c1ccc2cccnc2c1O (configuration not stated)	none
Cc1ccc(NC(=O)c2cc(F)c(F)cc2Cl)nc1	aSyn UTR act -130
O=C(Nc1nc2cc3c(cc2s1)OCO3)c1ccco1	none
O=C(N/N=C/c1ccc(Br)cc1)c1ccc(F)cc1	aSyn UTR act -78.1
Cc1cc(O)ccc1Nc1nc(-c2cccs2)cs1	aSyn UTR act -101.4
N/C(=N\OC(=O)c1ccccc1F)c1ccc([N+](=O)[O-])cc1	aSyn UTR act -151
C=CCn1cccc(C(=O)Nc2ccc(N(C)C)cc2)c1=O	aSyn UTR act -104
CN(C)c1ccc(Nc2ccc([N+](=O)[O-])cn2)cc1	aSyn UTR act -162
Cc1ccccc1Nc1nnc(SCC(=O)NC(=O)Nc2ccc3c(c2)OCCO3)s1	aSyn UTR act -86
COc1ccc(C(=O)/C=C/c2cn(CC(O)CN3CCN(C)CC3)c3ccccc23)cc1OC (configuration not stated)	aSyn UTR act -62
O=C(Nc1cc(Br)ccc1O)c1cc(-c2cccs2)on1	aSyn UTR act -146.8
COC(=O)c1c(-c2ccc(F)cc2)csc1NC(=O)c1ccco1	aSyn UTR act -128.7
CC(=O)Nc1cccc(C(=O)NCCc2ccco2)c1	aSyn UTR act -75.7
NC(N)=N/N=C/c1ccc(OCc2ccc(Cl)cc2)cc1	aSyn UTR act -66
Cc1ccccc1Oc1ccc(Oc2ccccc2C)nn1	aSyn UTR act -136
COc1ccc(C(=O)N/N=C/c2sc3ccccc3c2O)cc1	none
CCCc1cc(=O)[nH]c(-n2[nH]c3c(c2=O)CCCC3)n1	none
C/C(=N\Nc1nc2ccccc2[nH]1)c1ccc2c(c1)OCO2	aSyn UTR act -124
CC(=O)Nc1ccc(-c2csc(Nc3ccc(Cl)cn3)n2)cc1	aSyn UTR act -127
CC(=O)C(Sc1nn(C)c(=S)s1)C(=O)Nc1ccccc1 (configuration not stated)	aSyn UTR act -99
COc1ccc(NC(=O)Nc2ccccc2F)c([N+](=O)[O-])c1	aSyn UTR act -139
O=C(Nc1ccc2oc(-c3ccc(Cl)c(Cl)c3)nc2c1)c1ncn[nH]1	aSyn UTR act -168
CCCCCCCCCn1c2c(c(=N)c3c1CCC3)CCCC2	none
Cc1ccc(N/C(N)=N/c2nc(CSc3nnc(C)s3)cc(=O)[nH]2)c(C)c1	none
NC(=O)c1oc2ccccc2c1NC(=O)c1nc2ccccc2s1	aSyn UTR act -121
CC(C)c1cc(C(=O)NNC(=S)NC2CCCCC2)cs1	aSyn UTR act -85.6
CCOc1ccc2nc(NC(=O)c3ccc(OCC4CCCO4)cc3)sc2c1 (configuration not stated)	aSyn UTR act -99.3
CCCc1cc(C(=O)Nc2ccc(F)cc2F)no1	aSyn UTR act -116
CC(C)(C)C1CCc2c(sc(NC(=O)c3cccs3)c2C(N)=O)C1 (configuration not stated)	aSyn UTR act -158
COc1ccccc1C(=O)Nc1nc2ccc(S(C)(=O)=O)cc2s1	aSyn UTR act -118.4
O=C(Nc1ccc2nc3n(c(=O)c2c1)CCCC3)c1ccccc1F	aSyn UTR act -67
COc1ccc(-c2nc(CCl)cs2)cc1	aSyn UTR act -142.4
Cc1csc(NC(=O)c2ccc3c(c2)OCO3)n1	aSyn UTR act -81
O=Cc1ccc(OCc2ccc3c(c2)OCO3)cc1	aSyn UTR act -77
CCOC(=O)Nc1nnc(/C=C/c2ccc(OC)cc2)s1	aSyn UTR act -94.2
CCOC(=O)c1sc(Nc2ccccc2)nc1C	aSyn UTR act -96
O/N=C(/CCc1ccccc1)c1ccc2c(c1)OCCO2	aSyn UTR act -119.8
Cc1ccc(/C=C2\SC(=S)N(CCCC(=O)Nc3ccccc3C(=O)O)C2=O)cc1	none
CCOC(=O)C(C(=O)OCC)C1N=C(N)N=C2Oc3ccccc3N21 (configuration not stated)	aSyn UTR act -163
CC(=C/c1ccccc1)/C=N/NC(=O)c1cnccn1	aSyn UTR act -190
Cc1cc(C)nc(Nc2n[nH]c(-c3cccc4ccccc34)n2)n1	aSyn UTR act -88.0
COc1ccccc1C(=O)N/C(N)=N/c1nc2ccccc2o1	aSyn UTR act -70
CS(=O)(=O)c1ccc(C(=O)Nc2ccc(-c3nc4ccccc4[nH]3)cc2)cc1	aSyn UTR act -67
CCN(C(=O)c1cc2c(=O)[nH]c3ccc(C)cc3c2s1)c1cccc(C)c1	aSyn UTR act -217
c1ccc2c(c1)Nc1cc3ccccc3cc1S2	aSyn UTR act -135.0
NC(=O)c1sc2nc(-c3ccccc3)ccc2c1N	aSyn UTR act -73.1

Screening data (PubChem BioAssay)
